# Compounds with a hit are over-represented: about 13% of the library has one in this group of screens.
# Shiga toxin inh: blocks Shiga toxin action in Vero cells; Vero cells, Shiga toxin protein synthesis inhibition reporter; inhibition, % at 38.7 µM; 290,000 compounds, 9.2% hits; in the data active means inhibition mostly above about 28%, no sharp cut-off; inactive means mostly below about 43%; further: 0% is about no effect
# FMDV antiviral: foot and mouth disease virus antiviral activity. FMDV antiviral cell-based qHTS. Potency, µM (top dose mostly 57.9 µM), for the others: at the top dose activity change, negative = inhibition, hits mostly inhibitors. 410,000 compounds, 1.2% hits; calls by dose curve; tested in HEK293T cells; further: read-out not given here; potency means the concentration at half of the fitted maximal effect; on the % scale 0 is the no-effect control and ±100 the full control effect; nearly all actives have a fitted effect of over 45% in size
# Lassa entry inh: Lassa virus entry inhibition; Lassa virus pseudotype entry inhibition, cell reporter; 300,000 compounds, 1.2% hits; AID 540256; Potency, µM (series often up to 37.9 µM), without a hit: top-dose activity change, negative = inhibition, most hits filed as inhibitors; calls by dose curve; tested in HEK293 cells; further: potency means the concentration at half of the fitted maximal effect; on the % scale 0 is the no-effect control and ±100 the full control effect; nearly all actives have a fitted effect of over 50% in size
# Cycloheximide cs: counter-screen hit for Shiga toxin inhibitors, cycloheximide | cell reporter, cycloheximide protein synthesis inhibition counterscreen | max response, % | 300,000 compounds, 12% hits | AID 2314; in the data active means max response mostly above about 13%, no sharp cut-off; inactive means mostly below about 14%; further: read at 38.3 µM for the half of the compounds with a filed dose; 0% is about no effect
# MARV entry inh: inhibitors of Marburg virus binding or cell entry. 300,000 compounds, 1.8% hits. Marburg virus pseudotyped entry inhibition, cell reporter. Potency, µM (highest dose often 37.8 µM), without a hit: at the highest dose activity change, negative = inhibition, actives largely listed as inhibitors. AID 540276; calls by dose curve; tested in HEK293 cells; further: potency means the concentration at half of the fitted maximal effect; on the % scale 0 is the no-effect control and ±100 the full control effect
# HCV inh: blocks hepatitis C virus; Huh7.5.1 HCVcc-Cre infection, luciferase reporter, 44 h; Potency, µM (titrated, usually from 41.8 µM), for the others: at the highest dose activity change, negative = inhibition, actives largely listed as inhibitors; 340,000 compounds, 3.4% hits; AID 651820; active means well fitted inhibition curve with a large enough effect; inconclusive means small, poorly fitted or top-dose-only effect, or another doubt; inactive means no such curve, though single readings can be large or run the other way; further: potency means the concentration at half of the fitted maximal effect; on the % scale 0 is the no-effect control and ±100 the full control effect
#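 1,000 cells/well; 4 h culture; + compound; + HCVcc-Cre (~0.5 moi); 44 h; luciferase substrate, RT 15 min; read 15 sec.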
# * marks the source's active call; other numbers are inactive results; ? = inconclusive; nt = not tested or not shown; [ ] = another dose, or the depositor's remark.
SMILES,Shiga toxin inh,FMDV antiviral,Lassa entry inh,Cycloheximide cs,MARV entry inh,HCV inh
Cc1ccc(CSc2nc(=O)c3c(n2C)NC(=O)CC3c2ccc(OC(C)C)cc2)cc1 (centres undefined),nt,-25%,12%[46.1 µM],nt,-21%[46.1 µM],nt
COc1cc(NC(=O)c2cc([N+](=O)[O-])ccc2NC(=O)CNCc2ccccn2)cc(OC)c1,-7,?,11µM*,-7,-18%[46.1 µM],-14%
COc1ccc(OCc2cc(C(=O)N3CCCC(O)C3)no2)c2ccccc12 (centres undefined),122*,16%,-16%,55*,1%,-16%
CC(C)n1cnc2cc(NC(=O)c3ccco3)ccc21,75*,13%,?,28*,-7%[46.1 µM],6%
CC(C)(C)C(=O)NC(=S)Nc1ccc(C(F)(F)F)cc1,61*,54%,nt,43*,nt,-4%
COc1ccc(CCNC(=O)COc2ccc(S(=O)(=O)N3CCOCC3)cc2C)cc1,-5,?,?,-4,?,-7%
Cc1ccccc1NC(=O)c1ccccc1NC(=O)c1cccs1,-4,3%,5%,-2,20%[46.1 µM],10%
COc1ccc(CCNC(=O)c2cc(=O)c3cc(C)cc(C)c3o2)cc1OC,nt,?,-22%[46.1 µM],nt,-21%[46.1 µM],nt
CCN1CCSc2ccc(C(=O)NCc3ccc(OC)cc3)cc21,nt,1%,-25%[46.1 µM],nt,4%[46.1 µM],nt
Cc1cnc(C(=O)Nc2ccccc2C(=O)N2CCOCC2)cn1,-9,0%,-20%,-3,12%[46.1 µM],18%
C#Cc1cccc(C(=O)N2CCCC(CCC(=O)NCc3ccccc3F)C2)c1 (centres undefined),nt,19%,-14%,nt,-2%,1%
O=C(Nc1ccc(F)cc1)c1cc(Cl)sc1Cl,77*,-1%,-11%,29*,0%[46.1 µM],9%
CCN(CC)CCNC(=O)c1ccc(NC(=O)c2ccc(COc3ccccc3)cc2)cc1,-7,-6%,16%[46.1 µM],29*,?,11µM*
C/C(=N\OC(=O)NC(C)C)c1sc(-c2ccc(Cl)cc2)nc1C,112*,-22%,?,34*,?,?
CN(Cc1ccccc1)c1oc(COc2ccccc2F)nc1C#N,89*,-11%,nt,25,nt,-22%
Cc1cc(CNCCN(C)C)c(C)n1-c1cc(S(=O)(=O)N2CCOCC2)ccc1N1CCCC1,nt,-11%,?,nt,?,7%
O=C(Nc1nnc(-c2ccco2)o1)c1ccc2ccccc2c1,-2,55%,?,-2,14µM*,?
O=C(Cn1cc(SCc2ccc(F)cc2)c2ccccc21)N1CCOCC1,16*,51%,13%,36*,?,5%
O=C(Cc1ccccc1[N+](=O)[O-])NCCC1=CCCCC1,61*,81%,?,26*,?,18%
c1ccc2nc(-c3nc4ccccc4[nH]3)ccc2c1,22,-69%,?,14*,?,-3%
Cc1nc(S/C(=C/c2ccc(-c3ccc(Cl)cc3)o2)C(=O)O)n[nH]1,-13,0%,?,-1,16%,17%
COc1ccc(CC(=O)Nc2ccncc2Cl)cc1,-10,?,nt,8,nt,6.3µM*
O=C(C(c1ccccc1)N1CCOCC1)N1CCOCC1 (centres undefined),-8,-1%,14%,3,29%[46.1 µM],24%
COc1ccc2nc(N3CCOCC3)cc(C)c2c1,61*,nt,?,33*,?,?
CSc1ncc(C(=O)Nc2ccccc2C)c(C)n1,8,-1%,10%[46.1 µM],-3,?,3%
SMILES,Shiga toxin inh,FMDV antiviral,Lassa entry inh,Cycloheximide cs,MARV entry inh,HCV inh
Cc1ccccc1N=Nc1ccc(O)c2ncccc12,2,0%,?,-3,5.6µM*,?
Cc1ccc2nc(N(CCN(C)C)C(=O)c3ccc4c(c3)OCCO4)sc2c1,64,12%,1%[46.1 µM],35*,-9%[46.1 µM],-28%
CCOC(=O)NC(=S)Nc1cccc(C)n1,nt,-7%,nt,nt,nt,nt
O=C(CSc1nnnn1-c1ccc(F)cc1)c1ccc(O)c(O)c1,58,0%,-16%[46.1 µM],38*,-14%[46.1 µM],-7%
Cc1ccc(C(=O)c2oc3ccccc3c2N)cc1,74*,71%,13%,20*,?,?
COc1cc(Cl)c(C)cc1NC(=O)CC1Oc2ccccc2NC1=O (centres undefined),nt,-18%,nt,nt,?,nt
COc1ccc(C(=O)OC2CCN(C)CC2)cc1,8,-15%,2%,8,?,15%
CCOC(=O)C1(C)CCCCN1C(=O)c1cccnc1 (centres undefined),nt,-8%,nt,nt,nt,nt
CCCCc1nc2cc(C(=O)N3CCCCC3C(=O)OC)ccc2o1 (centres undefined),57*,14%,nt,39*,nt,16%
O[C@@H]1C[C@H](c2ccc(Cl)cc2)N(CC2CCCCC2)C[C@H]1n1cc(C2CC2)nn1,nt,-17%,nt,nt,nt,nt
O=C(OCCN1CCOCC1)c1ccccc1Cl,nt,43%,6%[46.1 µM],nt,?,2%
C=CCNC(=O)C1CC2Cn3c(nc4cc5ccccc5cc43)C2N1C (centres undefined),38*,37%,nt,41*,nt,8%[8.37 µM]
CCOC(=O)C1=C(COC(=O)CCC(=O)c2ccc(C)cc2)NC(=O)NC1C (centres undefined),nt,-7%,nt,nt,nt,4%
COc1cccc(C(=O)NCCC2=CCCCC2)c1,74*,0%,-16%,30*,?,-4%
CCOC(=O)C1=C(Cc2ccc(C)cc2)C(=O)c2ccccc2C1=O,10,nt,nt,19*,3%,nt
CCOc1ccc(NC(=O)CCSc2nc3c(c(CC)c2C#N)C(=O)CC(C)(C)C3)cc1,-21,-11%,-16%,-3,?,?
CCOc1cnc(-c2ccc(OC)cc2)o1,55*,23%,-17%,15*,?,6%
Cc1ccccc1C(=O)Nc1nc(-c2cccnc2)cs1,28,10%,nt,20*,nt,4%
Cc1cc2c(cc1C)-c1c(ssc1=Nc1ccc(S(N)(=O)=O)cc1)C(C)(C)N2,-9,-10%,nt,-5,nt,13µM*
Cc1scc(C(=O)NNC(=S)NC(C)c2ccccc2)c1C (centres undefined),18,-1%,-12%,0,-8%,-14%
CC1CCc2nc(NC(=O)CN3CCOCC3)sc2C1 (centres undefined),68*,35%,30%,38*,?,1%
O=c1[nH]c2ccccc2nc1/C=C/c1ccc(F)cc1,73*,18%,?,37*,?,?
COc1ccc(NC(=O)c2ccc(CN3CCN(c4ccccc4)CC3)cc2)cc1,3,?,?,4,?,-16%
Cc1ccc2nc(SCc3nc4ccccc4c(=O)[nH]3)[nH]c2c1,69*,-11%,?,27*,?,12%
Cc1cccc(N2C(=O)CC(SC(=Nc3ccccc3)Nc3ccccc3)C2=O)c1 (centres undefined),-8,?,?,0,-15%,?
